MARV entry inh: blocks Marburg virus binding to or entry into cells; 300,000 compounds, 1.8% hits; Potency, µM (series often up to 37.8 µM), hits mostly inhibitors; Marburg virus pseudotyped entry inhibition, cell reporter; calls by dose curve; tested in HEK293 cells
FMDV inh: blocks foot and mouth disease virus; 410,000 compounds, 1.2% hits; Potency, µM (doses to about 57.9 µM), usual class: inhibitors; FMDV antiviral cell-based qHTS; calls by dose curve; tested in HEK293T cells; further: read-out not given here; nearly all actives have a fitted effect of over 45% in size
HCMV antiviral: blocks human cytomegalovirus replication | HFF cells, HCMV-luciferase reporter, 72 h; active compounds read low | activity change, negative = inhibition, % at 57.5 µM | 410,000 compounds, 4.5% hits | AID 1259415; in the data active means activity change below about -60%; inconclusive means no clear call, values can overlap the other calls; inactive means above about -39%
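Inhibition of viral replication was scored as loss of reporter luminescence in HFFs infected with HCMV-luciferase (MOI 1 PFU/cell) for 72 h; compounds tested at 2 doses, normalized to buffer and Salinomycin controls.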
LASV entry inh: inhibitors of Lassa virus binding or cell entry; 300,000 compounds, 1.2% hits; AID 540256; Potency, µM (series often up to 37.9 µM), hits mostly inhibitors; Lassa virus pseudotype entry inhibition, cell reporter; calls by dose curve; tested in HEK293 cells; further: nearly all actives have a fitted effect of over 50% in size
HCV inhibitor: inhibitors of hepatitis C virus infection | AID 651820 | Potency, µM (doses to about 41.8 µM), hits mostly inhibitors | Huh7.5.1 HCVcc-Cre infection, luciferase reporter, 44 h | 340,000 compounds, 3.4% hits; active means well fitted inhibition curve with a large enough effect; inconclusive means small, poorly fitted or top-dose-only effect, or another doubt; inactive means no such curve, though single readings can be large or run the other way
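HCVcc-Cre virus at an moi near 0.5 was added right after compound to cells cultured 4 h from seeding (1,000 cells/well). Luciferase activity was determined 44 h later, 15 min after substrate addition at RT.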
Numbers stand for hits; . = inactive; ? = inconclusive; / = no result given; ! = not confirmed by another sample; [ ] = another dose, or the depositor's remark. An excerpt weighted towards active compounds, which were near 7.9% of everything screened.

SMILES	MARV entry inh	FMDV inh	HCMV antiviral	LASV entry inh	HCV inhibitor
COc1ccc(-n2nnc(-c3nsc(NC(=O)c4cccc(C)c4)n3)c2C)cc1OC	/	?	-100	.	/
CC(=O)NC(=S)Nc1ccc(S(=O)(=O)N(C)Cc2ccccc2)cc1	.	22µM	.	.	.
CC1CCN(c2ccc3nnc(CCC(=O)NC(C)C)n3n2)CC1	?	.	.	.	.
O=C(NCc1cccc(Cl)c1)C1Cc2c(-c3cccc(F)c3)ccnc2O1 (configuration not stated)	/	.	.	/	/
COc1ccc(NC(=O)c2cc(S(=O)(=O)N3CCc4ccccc43)cn2C)cc1OC	/	.	.	/	?
CCCCN(C)Cc1c(C(=O)N2CCc3ccccc3C2)nc2ccc(Cl)cn12	?	.	.	.	.
CS(=O)(=O)Nc1ccc(C2=NN(C(=O)C3CCCCC3)C(c3cccs3)C2)cc1 (configuration not stated)	?	20µM	-62	?	.
CCc1nc2ccc(C(=O)N3CCN(c4cc(C)ccc4C)CC3)cc2nc1CC	/	.	.	.	?
CCOC(=O)C(O)(c1ccc(NC(=S)NC(=O)c2ccc(Cl)cc2Cl)c(C)c1)C(F)(F)F (configuration not stated)	?	?	?	10.3µM	?
N#CNC(=Nc1ccccc1)SCc1ccc(C(=O)O)cc1	.	.	.	.	.
CCN(CC)CCNC(=O)c1ccc(NC(C)=O)cc1	?	.	.	.	.[8.37 µM]
COc1cc(OC)cc(-c2c(-c3cccs3)c3cc(-c4cnc(OC)nc4)ccc3n2C)c1	/	?	-78.5	/	?
CCn1c(=O)c2cc(C(=O)Nc3cc(OC)c(OC)c(OC)c3)sc2c2ccccc21	.	?	.	.	/
COc1cccc(-n2c(=O)c3sc4ccccc4c3n(CC(=O)Nc3ccc(F)cc3F)c2=O)c1	.	.	-69.8	.	/
COCc1nnc(NC(=O)c2ccc(S(=O)(=O)N3CCCCCC3)cc2)o1	.	.	.	.	.
COc1cc([C@@H]2C[C@H]3CN(c4ccccc4)C(=O)[C@]34CCCN24)cc(OC)c1OC	/	.	?	/	.
COc1ccc(OCCOC(=O)c2cc(S(=O)(=O)N3CCOCC3)c(Cl)cc2Cl)cc1	.	40µM	.	.	?
CN(C(=O)c1nc(-c2cccc(F)c2)n2c1CCCCC2)c1ccccc1F	/	.	-62	.	/
CC(C)c1ccc(N2C(=O)/C(=C/N(C)C)SC2=S)cc1	/	.	-60	/	.
O[C@H]1CN(Cc2cccs2)[C@@H](c2ccc(Cl)cc2)C[C@H]1n1cc(C2CC2)nn1	/	/	/	.	/
CC(=O)Nc1ccc(S(=O)(=O)N2CCN(CC(O)COc3ccc4ccccc4c3)CC2)cc1 (configuration not stated)	.	.	-86.7	.	.
Cc1c(C(=O)N2CCCCC2)nnn1-c1nonc1N	.	.	-62	.	.
CC(O)CSc1nc2c(c(=O)[nH]c(=O)n2C)n1CC(O)COc1ccccc1 (configuration not stated)	/	.	-93.6	/	.
COc1ccc(Nc2cc(C(=O)N3CCc4ccccc4C3)c3ccccc3n2)c(OC)c1	/	.	.	/	10µM
COc1ccc(NC(=O)c2cc(C(C)C)on2)c(OC)c1	/	.	.	/	.
SMILES	MARV entry inh	FMDV inh	HCMV antiviral	LASV entry inh	HCV inhibitor
Cc1nc(N2CCN(S(=O)(=O)c3ccc(Br)cc3)CC2)c2c(C)c(C)sc2n1	?	?	-62.8	.	?
CCOC(=O)c1c(C)[nH]c(C)c1S(=O)(=O)N1CCC(C(=O)Nc2ccc(C)c(N(C)C)c2)CC1	/	.	.	.	/
O=C(Nc1nnc(-c2ccco2)o1)c1ccc2ccccc2c1	14.1µM	.	.	?	?
NS(=O)(=O)c1ccc(CCNCC(=O)NC2CC2)cc1	.	.	.	.	.
O=C(O)CCCCCN1C(=O)/C(=C/c2ccncc2)SC1=S	?	.	-77.3	.	.
Cc1cc(=O)oc2cc(NC(=O)c3cc4ccccc4o3)ccc12	.	/	.	/	.
CCN(c1nc(N)c(C(=O)N=C(N)N)nc1Cl)C(C)C	14.1µM	.	-62.0	?	?
O=C(NC1CCCN(CCc2ccccc2)C1)c1c(F)cccc1F (configuration not stated)	/	.	.	/	.
O=C(NNC1=Nc2ccccc2SC1)c1cccc([N+](=O)[O-])c1	?	.	-84	?	.
COc1cccc(CN(C)C(=O)CN2C(=O)NC(c3ccccc3)(c3ccccc3)C2=O)c1	/	.	.	/	.
O=C(O)CCCN1C(=O)/C(=C/c2ccncc2)SC1=S	?	.	-61.4	?	?
O=C1c2cccc(NCCNCCO)c2C(=O)c2cccc(NCCNCCO)c21	5µM	.	-99	?	?
Cc1nn(Cc2c(F)c(F)c(F)c(F)c2F)c(C)c1NC(=O)c1ccc(COc2ccccc2Cl)o1	?	.	-65.9	?	15.8µM
Cc1ccc(OCc2nnc(NC(=O)c3ccco3)s2)c(C)c1	.	/	-105.2	.	.
COc1ccc(/C=C\C(=O)Nc2ccccc2C(=O)O)cc1OC	?	20µM	/	/	/
COc1cc(CN(C)CCc2ccccc2)ccc1OCc1ccccc1	18µM	.	.	.	3.5µM
O=C(Cn1ncc(Cl)c(Cl)c1=O)c1ccc(Cl)cc1	2.9µM	35µM	-98	?	2.8µM
COc1ccc(N2CCN(C(=O)c3cccc(-n4c(C)nc5cccnc54)c3)CC2)cc1	/	?	.	.	/
C=CCNC(=O)c1ccc(CN(c2ccc(OCC)cc2)S(=O)(=O)c2ccc(C)cc2)cc1	/	.	.	/	11.2µM
CC(=O)N1CCN(c2ccc(NCc3ccc(F)cc3)cc2)CC1	/	?	.	/	?
COc1ccc(C)cc1NC(=O)C1CCCN(S(=O)(=O)c2cnc[nH]2)C1 (configuration not stated)	/	.	-61	/	.
O=C(O)CCCCCN1C(=O)/C(=C\c2ccncc2)SC1=S	.	.	-98.7	.	.
COc1ccccc1NC(=O)N1CC(=O)N2[C@H](CO)[C@@H](c3ccc(Br)cc3)[C@H]2C1	/	/	.	/	/
c1ccc2c(C3=NNC(=NC4CC4)SC3)c[nH]c2c1	?	.	.	11.2µM	.
O=C(Cn1c(=O)n(Cc2nc(-c3ccccc3)no2)c(=O)c2ccccc21)Nc1cccc(C(F)(F)F)c1	/	20µM	.	.	/
SMILES	MARV entry inh	FMDV inh	HCMV antiviral	LASV entry inh	HCV inhibitor
Cc1ccc2nc(NC(=S)NC(=O)c3ccco3)sc2c1	.	.	.	?	.
Cc1cccc(OCC(=O)N2CCc3ccccc3C2)c1C	/	.	.	/	/
CC(C)[C@@]1(NC(=O)[C@@H]2C[C@@H]3c4cccc5[nH]cc(c45)C[C@H]3N(C)C2)O[C@@]2(O)[C@@H]3CCCN3C(=O)[C@H](Cc3ccccc3)N2C1=O	5.62µM!	.	.	?	.[8.37 µM]
CC(C)CC(=O)Nc1ccc(C(=O)OCc2cc(=O)n3nc(C(C)C)sc3n2)cc1	/	?	.	.	/
CCOc1cc(S(=O)(=O)N2CCN(C(=O)c3ccco3)CC2)ccc1F	/	.	.	/	.
Cc1cc(-c2ccnc(-n3ncc(C(=O)NCC4CCCO4)c3C3CC3)n2)c(C)s1 (configuration not stated)	/	.	/	/	/
Cc1cccc(NC(c2ccc(C)s2)c2ccc3ccc(C)nc3c2O)n1 (configuration not stated)	.	?	-95	.	?
COc1ccccc1C1CN(Cc2cccc(C)n2)Cc2ccccc2O1 (configuration not stated)	/	.	/	/	/
